Assay outcomes from PubChem BioAssay.
Compounds with a hit are over-represented: about 4.1% of the library has one in this group of screens.
tim23-1 inh: growth inhibitors of tim23-1 mutant yeast; S. cerevisiae tim23-1 growth, BacTiter-Glo luminescence, 24 h; inhibition, % at 20 µM; 330,000 compounds, 1.3% hits;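 active = growth inhibition of the mutant yeast at or above 50%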;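 note: temperature-sensitive mutant grown at 25 °C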
NALP3 yeast inh: blocks the NALP3 inflammasome reconstituted in yeast; inhibition, % at 10 µM; Yeast reconstituted NLRP3/ASC/caspase-1, beta-gal luminescence, 24 h; 330,000 compounds, 0.39% hits; AID 2825;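 active = inhibition of 50% or more; inactive = inhibition below 50%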
TIM10 inh: growth inhibitors of TIM10 yeast strain; 330,000 compounds, 1.4% hits; inhibition, % at 10 µM; S. cerevisiae TIM10 strain growth, BacTiter-Glo luminescence, 24 h;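 active = inhibition of 40% or more at the single tested concentration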;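 note: wild-type TIM10 isogenic control strain grown at permissive 25 °C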
NALP1 yeast inh: NALP1 inhibition; S. cerevisiae NALP1/ASC/caspase-1 growth, X-gal OD620, 72 h; inhibition, % at 10 µM; 280,000 compounds, 0.61% hits; AID 2071; in the data active = inhibition mostly above about 24%, no sharp cut-off; inactive = mostly below about 32%
tim10-1 inh: inhibits growth of tim10-1 mutant yeast; S. cerevisiae tim10-1 ts strain growth, BacTiter-Glo, 24 h; inhibition, % at 20 µM; 330,000 compounds, 2.2% hits; AID 463190;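 active = inhibition of at least 40%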;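 note: mutant grown at 25 °C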
tim10-1 confirm: tim10-1 yeast growth inhibition, confirmed | shares compounds with tim10-1 inh | S. cerevisiae tim10-1 ts strain growth, BacTiter-Glo, 24 h | inhibition, % at 20 µM | 7,400 compounds, 56% hits | AID 463213;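 active = inhibition of yeast growth at or above a set limit in either of two repeat tests at 20 µM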;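 note: tim10-1 mutant grown at permissive 25 °C to find synthetic lethal compounds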
tim10 confirm: TIM10 yeast growth inhibition, confirmed. shares compounds with TIM10 inh. AID 463215. inhibition, % at 10 µM. 4,600 compounds, 63% hits. S. cerevisiae tim10 strain growth, BacTiter-Glo luminescence, 24 h;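 active = inhibition of yeast growth at or above a set limit in either of two replicates at 10 µM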; note: this counterscreen used the strain with wild-type TIM10
tim23-1 confirm: tim23-1 yeast growth inhibition, confirmed; shares compounds with tim23-1 inh; S. cerevisiae tim23-1 growth, BacTiter-Glo luminescence, 24 h; inhibition, % at 20 µM; 4,400 compounds, 83% hits;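 active = inhibition above about 39% in either of two replicate wells at 20 µM, limit read from the data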;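 note: temperature-sensitive tim23-1 mutant grown at 25 °C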
A number is an active result; n = inactive; x = not tested or not shown.

SMILES | tim23-1 inh | NALP3 yeast inh | TIM10 inh | NALP1 yeast inh | tim10-1 inh | tim10-1 confirm | tim23-1 confirm | others
O=C(Nc1ccc(C(=O)NCc2ccc(F)cc2)cc1)C1=CSCCO1 | n | n | n | n | n | x | x
Cc1[nH]n(-c2ccccc2)c(=O)c1C(C[N+](=O)[O-])c1ccc(Br)cc1 (stereo unspecified) | 89 | n | 49 | 65 | 60 | 57 | 84 | tim10 confirm=69
Cc1cc(C(=O)N/N=C/c2ccc([N+](=O)[O-])s2)n[nH]1 | n | n | n | n | n | x | x
Cc1oc(-c2ccccc2Cl)nc1CS(=O)CC(=O)NC1CC1 (stereo unspecified) | n | n | n | n | n | x | x
N#C/C(=C\c1c(Cl)cccc1Cl)c1nc2ccccc2o1 | 62 | n | 40 | n | 73 | 75 | 74 | tim10 confirm=n
COc1ccc(-c2nc(SCc3ccccc3)n(C(=O)c3ccco3)n2)cc1 | n | n | n | n | n | x | x
Cc1cc(C)c2nc(NC(=O)c3cc(C)on3)sc2c1 | n | n | n | n | n | x | x
COc1ccc(NC(=O)CCC(=O)N/N=C/c2ccc([N+](=O)[O-])s2)cc1 | 62.5 | n | 83.2 | n | 50.5 | 38.6 | 62.1 | tim10 confirm=n
O=C(/C=C/Sc1ccc(C(F)(F)F)cn1)c1ccccc1 | 61 | n | n | x | 41 | 51 | 47
COc1ccccc1N1CCN(C(=O)CSc2nc3ccccc3[nH]2)CC1 | n | n | n | n | n | x | x
Cc1nnc(NC(=O)CCn2c(=O)oc3ccc(Cl)cc32)s1 | n | n | n | n | n | x | x
CC(=O)c1c(C)[nH]c(C(=O)OCC(=O)N2c3ccccc3NC(=O)C2(C)C)c1C | n | n | n | n | n | x | x
Cc1ccc2cc(/C=C/C(=O)c3ccco3)c(Cl)nc2c1 | 80.0 | n | 60.9 | x | 54.4 | 54.0 | 65.3 | tim10 confirm=61.0
Cc1ccc2nc(N(CCN(C)C)C(=O)c3ccc4c(c3)OCCO4)sc2c1 | n | n | n | n | n | x | x
N/C(Cc1ccc(Cl)cc1)=N\OC(=O)c1ccccc1 | 69 | n | 87 | n | 53 | n | 44 | tim10 confirm=n
COc1ccc(S(=O)(=O)CC(=O)c2cc3cc(Br)ccc3oc2=O)cc1 | 72 | n | n | n | 62 | 50 | 85
CC(Nc1nc(-c2ccccc2O)nc2ccccc12)c1ccccc1 (stereo unspecified) | n | n | n | n | n | x | x
S=c1[nH]nc(COc2ccccc2)n1/N=C/c1ccccc1Cl | n | n | n | n | n | x | x
O=C1Nc2ccccc2N(O)N1c1ccc(Cl)cc1 | n | n | n | n | n | x | x
O=[N+]([O-])c1ccccc1/C=N/Nc1nnc(-c2ccccc2)c(-c2ccccc2)n1 | n | n | n | n | n | x | x
CCN(CC)CCNc1c2c(c(C#N)c3nc4ccccc4n13)CCCC2 | 57 | n | 60 | n | 68 | 56 | 67 | tim10 confirm=53
Cc1ccc(C(=O)/C=C/c2ccc3ncccc3c2)cc1 | 69 | n | 52 | n | 53 | 52 | 47 | tim10 confirm=50
N/C(Cc1ccc([N+](=O)[O-])cc1)=N\OC(=O)c1ccc([N+](=O)[O-])cc1 | 67 | n | 84 | n | 59 | 74 | 84 | tim10 confirm=86
CN(C)c1ccc(-c2nnc(-c3ccccc3F)o2)cc1 | n | n | n | n | n | x | x
COc1ccc(C(NC(=O)c2cc(OC)ccc2OC)c2ccccc2)cc1 (stereo unspecified) | n | n | n | n | n | x | x
SMILES | tim23-1 inh | NALP3 yeast inh | TIM10 inh | NALP1 yeast inh | tim10-1 inh | tim10-1 confirm | tim23-1 confirm | others
O=C(CSc1nnc(-c2ccccn2)n1Cc1ccco1)c1ccc(Cl)cc1 | n | n | n | n | n | x | x
NS(=O)(=O)c1cccc(-n2cnnn2)c1 | n | n | n | n | n | x | x
CC(C)(C)C(=O)OC/C(N)=N/OC(=O)c1ccc(Cl)cc1 | 76 | n | 44 | n | 60 | 47 | 73 | tim10 confirm=68
CCOCCCNC(=O)/C(C#N)=C/c1ccc([N+](=O)[O-])o1 | 75 | n | 68 | n | 84 | 79 | 74 | tim10 confirm=94
CN1CCN(c2cc(N3CCN(C(=O)c4ccco4)CC3)c3c4c(onc24)-c2ccccc2C3=O)CC1 | 69 | n | 47 | n | 56 | 47 | 74 | tim10 confirm=48
COC(=O)C1=C(C)N=C2SC(C#N)=C(N)N2C1c1ccc(OC)cc1 (stereo unspecified) | n | n | n | n | n | x | x
CC(=O)c1cccc(NC(=O)c2ccc([N+](=O)[O-])o2)c1 | 77 | n | 47 | x | 65 | 52 | 72 | tim10 confirm=46
COC(=O)CN(C)C(=O)c1cccc(OC2CCN(S(=O)(=O)N(C)C)CC2)c1 | n | n | n | n | n | x | x
O=C(Oc1ccccc1/C=C\C(=O)c1cc2ccccc2o1)c1ccccc1 | 50 | n | 50 | n | 47 | 41 | 49 | tim10 confirm=31
CC1=NOC(=O)/C1=C\c1ccc(-c2ccc(Cl)cc2Cl)o1 | 81 | n | n | n | 46 | 46 | 51
Nc1cccc2c1C(=O)N(C(=O)/C=C/c1cccc(F)c1)C2=O | 82 | n | 50 | n | 69 | 59 | 87 | tim10 confirm=40
Cc1ccc(C(=O)NC(C#N)=C(Cl)Cl)cc1 | 69 | n | 45 | n | 51 | 41 | 62 | tim10 confirm=n
CN(Cc1nc2ccccc2n1C)C(=O)c1ccco1 | n | n | n | n | n | x | x
Oc1cccnc1SCc1ccccc1 | n | n | n | x | n | x | x
CC(C)(C)c1ccc(C(=O)NCC(=O)N2CCC3(CC2)NCCc2[nH]cnc23)cc1 | n | n | n | n | n | x | x
COC(=O)[C@H](Cc1ccccc1)NC(=O)NCc1cccs1 | n | n | n | n | n | x | x
CC(=NC1CC1)c1c(-c2ccccc2)[nH]n(-c2nc3ccccc3s2)c1=O | 53 | n | 64 | n | 53 | 56 | 52 | tim10 confirm=49
O=c1c2cnn(-c3ccccc3)c2nc(-c2ccco2)n1-c1ccccc1 | n | n | n | n | n | x | x
COc1ccc(Br)cc1C(=O)NC(=S)Nc1ccc(CN2CCOCC2)cc1 | 51 | n | n | n | 55 | n | 57
COc1ccc(C2(C(=O)c3ccccc3)C(=O)c3ccccc3C2=O)cc1 | n | n | n | n | n | x | x
Cc1cccc(NC(=O)/C=C/c2ccc([N+](=O)[O-])s2)c1 | x | x | x | n | x | x | x
CCN(CC)Cc1ccc(OC)c(Cl)c1 | n | n | n | n | n | x | x
C/C(=N\Nc1nc(C)cc(-c2ccccc2)n1)c1ccc(F)cc1 | n | n | n | n | n | x | x
O=C(c1cccc(NS(=O)(=O)c2ccc(F)c(F)c2)c1)N1CCCCC1 | n | n | n | x | n | x | x
Cc1ccc(C(=O)Nc2nnc(-c3ccc(C(C)(C)C)cc3)s2)cc1 | n | n | n | n | n | x | x
Cc1ccc(NC(=O)C/C(N)=N/OC(=O)c2ccccc2)cc1 | 51 | n | 69 | n | 55 | 76 | 75 | tim10 confirm=80
O=C(/C(N=Nc1cccc([N+](=O)[O-])c1)=C(/O)c1ccc(Br)cc1)C(F)(F)F | 62 | n | n | n | 62 | 62 | 73
N#C/C(=C\c1ccccc1[N+](=O)[O-])C(=O)NCc1ccccc1 | 71 | n | 46 | n | 49 | 54 | 74 | tim10 confirm=51
Cc1cc(=O)[nH]c2c3ccccc3nn12 | n | n | n | n | n | x | x
